Experimental data reported in the supplement of paper PMC10849652.
About 7,900 targets were measured; listed, in parts, are those with a hit and a random draw of the rest. About 0.6% of all pairs of compound and target were hits. A number with no mark means an inactive call.

Compound: CC1=CC=C(C=C1)SC2=C3C=C(SC3=CN=C2)C(=O)N
Assay: log2 fold change, soluble protein after heating vs DMSO (PISA); higher = thermal stabilisation; K562 cells, 10 uM, 30 min; active = over 0.2 and 3.5 SD of the protein, either way, in both replicates (recomputed)
How it was run: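 Thermal stability values are relative to control samples and come from duplicates. They are expressed as log2 fold changes. For measurement, K562 cells (2×10^6 cells/mL) received 10 μM compound for 30 min, and aliquots were heated for 3 min over 48°C-58°C, pooled, and extracted at 4°C in PBS with 0.5% NP-40. Soluble protein, the supernatant after 21,000xg for 90 min, was quantified by TMTpro 16plex LC-MS/MS with equalised channel sums.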

UniProt Q8IWV8, sequence (Q8IWV8 whole entry, looked up): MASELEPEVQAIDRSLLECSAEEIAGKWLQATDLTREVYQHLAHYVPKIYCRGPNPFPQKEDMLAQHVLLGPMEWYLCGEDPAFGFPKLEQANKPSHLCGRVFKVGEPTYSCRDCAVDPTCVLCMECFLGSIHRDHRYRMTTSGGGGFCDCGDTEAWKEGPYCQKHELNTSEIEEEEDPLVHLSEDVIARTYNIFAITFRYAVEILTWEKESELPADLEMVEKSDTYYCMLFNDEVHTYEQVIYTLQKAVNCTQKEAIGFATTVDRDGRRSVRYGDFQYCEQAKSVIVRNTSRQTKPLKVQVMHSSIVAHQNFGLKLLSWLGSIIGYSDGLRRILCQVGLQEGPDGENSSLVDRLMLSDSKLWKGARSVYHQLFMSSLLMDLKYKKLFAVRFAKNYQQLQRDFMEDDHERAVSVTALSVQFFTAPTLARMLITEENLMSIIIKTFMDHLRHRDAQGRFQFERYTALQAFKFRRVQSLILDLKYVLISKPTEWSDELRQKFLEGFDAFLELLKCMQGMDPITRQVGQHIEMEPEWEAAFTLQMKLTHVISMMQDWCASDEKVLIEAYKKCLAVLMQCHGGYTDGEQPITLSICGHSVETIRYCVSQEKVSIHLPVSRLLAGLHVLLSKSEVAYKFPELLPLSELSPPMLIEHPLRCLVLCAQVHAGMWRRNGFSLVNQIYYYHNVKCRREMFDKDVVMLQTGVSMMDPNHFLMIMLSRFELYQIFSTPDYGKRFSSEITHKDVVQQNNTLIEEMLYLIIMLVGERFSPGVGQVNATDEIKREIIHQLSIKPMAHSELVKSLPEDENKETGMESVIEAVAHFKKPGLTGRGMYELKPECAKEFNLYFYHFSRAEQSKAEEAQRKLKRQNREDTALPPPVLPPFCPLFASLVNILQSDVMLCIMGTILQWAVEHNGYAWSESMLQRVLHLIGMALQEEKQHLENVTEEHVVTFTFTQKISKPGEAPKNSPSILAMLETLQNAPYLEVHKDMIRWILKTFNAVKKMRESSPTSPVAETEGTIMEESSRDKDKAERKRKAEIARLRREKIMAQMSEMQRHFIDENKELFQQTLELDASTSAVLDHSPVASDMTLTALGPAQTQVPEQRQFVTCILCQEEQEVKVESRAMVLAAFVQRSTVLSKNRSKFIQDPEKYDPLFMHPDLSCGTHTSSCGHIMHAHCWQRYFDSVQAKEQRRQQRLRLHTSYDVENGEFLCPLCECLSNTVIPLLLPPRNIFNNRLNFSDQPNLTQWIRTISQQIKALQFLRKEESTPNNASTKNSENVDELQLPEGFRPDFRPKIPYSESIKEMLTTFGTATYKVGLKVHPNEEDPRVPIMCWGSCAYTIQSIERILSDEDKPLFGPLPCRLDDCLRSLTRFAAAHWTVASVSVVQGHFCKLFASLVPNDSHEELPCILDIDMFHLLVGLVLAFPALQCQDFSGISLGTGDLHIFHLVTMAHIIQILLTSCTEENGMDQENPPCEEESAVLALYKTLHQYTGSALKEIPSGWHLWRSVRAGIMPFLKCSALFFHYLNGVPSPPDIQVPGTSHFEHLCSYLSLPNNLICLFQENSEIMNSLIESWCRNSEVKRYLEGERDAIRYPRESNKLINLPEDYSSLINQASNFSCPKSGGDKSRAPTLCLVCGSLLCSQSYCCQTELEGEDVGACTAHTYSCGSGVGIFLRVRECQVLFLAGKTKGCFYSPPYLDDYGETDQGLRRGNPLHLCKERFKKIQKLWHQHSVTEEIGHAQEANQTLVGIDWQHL
UniProt P26368, sequence (P26368 whole entry, looked up): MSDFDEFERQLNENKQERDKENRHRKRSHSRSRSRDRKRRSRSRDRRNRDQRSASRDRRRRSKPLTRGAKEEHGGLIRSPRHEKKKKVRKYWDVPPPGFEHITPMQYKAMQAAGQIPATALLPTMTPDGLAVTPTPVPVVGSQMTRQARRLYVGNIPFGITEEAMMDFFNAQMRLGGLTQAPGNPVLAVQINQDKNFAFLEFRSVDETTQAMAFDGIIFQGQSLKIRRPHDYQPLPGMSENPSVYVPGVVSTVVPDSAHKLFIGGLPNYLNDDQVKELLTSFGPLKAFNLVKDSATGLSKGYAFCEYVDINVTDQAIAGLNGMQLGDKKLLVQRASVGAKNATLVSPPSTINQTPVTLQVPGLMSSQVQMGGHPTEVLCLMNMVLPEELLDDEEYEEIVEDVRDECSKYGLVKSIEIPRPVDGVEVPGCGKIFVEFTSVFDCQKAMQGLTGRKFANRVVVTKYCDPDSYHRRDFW
UniProt Q7L0Y3, sequence (Q7L0Y3 whole entry, looked up): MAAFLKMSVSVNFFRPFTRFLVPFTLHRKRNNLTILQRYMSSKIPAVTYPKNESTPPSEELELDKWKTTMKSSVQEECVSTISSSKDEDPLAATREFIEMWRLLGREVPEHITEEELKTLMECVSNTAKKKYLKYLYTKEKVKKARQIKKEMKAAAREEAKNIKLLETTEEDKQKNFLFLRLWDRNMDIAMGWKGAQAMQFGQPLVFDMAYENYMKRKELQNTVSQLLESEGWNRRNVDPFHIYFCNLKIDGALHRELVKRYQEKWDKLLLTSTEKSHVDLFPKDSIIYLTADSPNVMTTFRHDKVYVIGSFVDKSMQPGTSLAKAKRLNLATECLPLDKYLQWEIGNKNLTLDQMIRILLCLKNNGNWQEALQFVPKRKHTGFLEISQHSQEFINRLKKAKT
UniProt A6NHL2, sequence (A6NHL2 whole entry, looked up): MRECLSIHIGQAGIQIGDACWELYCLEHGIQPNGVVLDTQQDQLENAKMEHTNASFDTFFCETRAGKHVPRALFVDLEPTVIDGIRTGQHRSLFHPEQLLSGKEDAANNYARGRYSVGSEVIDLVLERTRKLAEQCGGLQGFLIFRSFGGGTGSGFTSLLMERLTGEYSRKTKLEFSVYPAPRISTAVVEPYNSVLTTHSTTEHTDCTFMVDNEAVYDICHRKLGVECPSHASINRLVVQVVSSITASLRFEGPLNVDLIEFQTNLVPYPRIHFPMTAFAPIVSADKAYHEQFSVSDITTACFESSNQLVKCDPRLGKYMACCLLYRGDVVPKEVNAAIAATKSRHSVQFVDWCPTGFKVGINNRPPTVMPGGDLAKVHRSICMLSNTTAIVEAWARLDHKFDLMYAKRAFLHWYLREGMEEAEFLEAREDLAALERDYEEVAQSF
UniProt P22314, sequence (P22314 whole entry, looked up): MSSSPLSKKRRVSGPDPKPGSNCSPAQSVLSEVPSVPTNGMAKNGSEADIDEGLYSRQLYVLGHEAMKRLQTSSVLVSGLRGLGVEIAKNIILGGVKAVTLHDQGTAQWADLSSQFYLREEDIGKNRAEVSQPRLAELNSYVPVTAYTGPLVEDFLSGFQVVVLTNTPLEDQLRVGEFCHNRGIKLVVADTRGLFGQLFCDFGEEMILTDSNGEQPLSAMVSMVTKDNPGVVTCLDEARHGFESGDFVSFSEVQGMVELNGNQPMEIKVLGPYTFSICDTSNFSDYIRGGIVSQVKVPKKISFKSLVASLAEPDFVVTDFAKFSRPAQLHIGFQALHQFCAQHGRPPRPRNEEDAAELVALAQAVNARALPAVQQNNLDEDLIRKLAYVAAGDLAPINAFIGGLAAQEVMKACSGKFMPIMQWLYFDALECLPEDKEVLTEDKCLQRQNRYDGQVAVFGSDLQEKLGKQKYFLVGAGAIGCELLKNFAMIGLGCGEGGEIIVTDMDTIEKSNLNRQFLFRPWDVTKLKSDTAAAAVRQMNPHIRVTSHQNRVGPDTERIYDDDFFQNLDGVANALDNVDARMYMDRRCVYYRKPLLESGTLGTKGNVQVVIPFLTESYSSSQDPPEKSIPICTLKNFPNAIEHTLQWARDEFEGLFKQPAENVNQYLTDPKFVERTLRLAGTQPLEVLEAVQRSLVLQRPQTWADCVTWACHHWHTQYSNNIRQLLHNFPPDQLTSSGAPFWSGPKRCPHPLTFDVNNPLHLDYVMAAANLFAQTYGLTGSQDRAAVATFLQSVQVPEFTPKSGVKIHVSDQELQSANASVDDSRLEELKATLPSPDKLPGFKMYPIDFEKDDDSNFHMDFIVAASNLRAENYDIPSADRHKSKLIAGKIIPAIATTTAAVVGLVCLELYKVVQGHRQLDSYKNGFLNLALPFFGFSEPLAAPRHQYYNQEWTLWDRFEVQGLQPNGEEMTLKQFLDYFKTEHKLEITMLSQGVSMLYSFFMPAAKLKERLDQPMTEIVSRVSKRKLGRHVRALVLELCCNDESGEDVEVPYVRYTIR
UniProt Q16763, sequence (Q16763 whole entry, looked up): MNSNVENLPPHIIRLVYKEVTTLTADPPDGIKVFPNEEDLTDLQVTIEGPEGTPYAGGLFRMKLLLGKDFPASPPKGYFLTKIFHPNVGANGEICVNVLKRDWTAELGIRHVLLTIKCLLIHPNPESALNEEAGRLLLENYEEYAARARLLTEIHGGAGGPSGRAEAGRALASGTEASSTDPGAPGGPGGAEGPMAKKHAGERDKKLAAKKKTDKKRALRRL
UniProt Q8N4H5, sequence (Q8N4H5 whole entry, looked up): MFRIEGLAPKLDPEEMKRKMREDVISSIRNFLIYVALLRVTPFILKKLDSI
UniProt O00258, sequence (O00258 whole entry, looked up): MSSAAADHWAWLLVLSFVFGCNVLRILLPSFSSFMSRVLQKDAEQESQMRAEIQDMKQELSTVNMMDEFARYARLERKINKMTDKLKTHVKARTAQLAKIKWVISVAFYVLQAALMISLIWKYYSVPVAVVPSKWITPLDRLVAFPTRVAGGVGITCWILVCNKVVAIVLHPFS
UniProt Q01081, sequence (Q01081 whole entry, looked up): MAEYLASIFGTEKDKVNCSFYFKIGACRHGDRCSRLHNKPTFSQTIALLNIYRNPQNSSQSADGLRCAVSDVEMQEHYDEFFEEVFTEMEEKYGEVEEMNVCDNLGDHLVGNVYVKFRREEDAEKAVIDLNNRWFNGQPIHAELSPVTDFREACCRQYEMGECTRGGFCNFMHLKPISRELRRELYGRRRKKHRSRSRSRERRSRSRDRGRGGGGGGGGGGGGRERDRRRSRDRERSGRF

| Target | log2 fold change |
| --- | --- |
| WDHD1 (UniProt O75717) | 0.013 |
| TOMM5 isoform 2 (UniProt Q8N4H5) | 0.005 |
| WDR41 (UniProt Q9HAD4) | -0.007 |
| XPO5 (UniProt Q9HAV4) | 0.054 |
| VARS2, A0A0G2JL52 | -0.025 |
| WNK1 isoform 7 (UniProt Q9H4A3) | -0.006 |
| TRIM28 (UniProt Q13263) | 0.013 |
| WRB (UniProt O00258) | -0.007 |
| UBR2 (UniProt Q8IWV8) | 0.048 |
| UBE2S (UniProt Q16763) | 0.004 |
| VPS13B (UniProt Q7Z7G8) | 0.06 |
| TRMT10C (UniProt Q7L0Y3) | 0.017 |
| XPNPEP3 (UniProt Q9NQH7) | 0.005 |
| TMEM189-UBE2V1 (UniProt I3L0A0) | 0.006 |
| USP15 (UniProt Q9Y4E8) | 0.023 |
| VWA8 (UniProt A3KMH1) | 0.023 |
| TUBAL3 (UniProt A6NHL2) | 0.005 |
| XPO1 (UniProt O14980) | 0.025 |
| U2AF2 (UniProt P26368) | -0.066 |
| WDR47 (UniProt O94967) | 0.07 |
| U2AF1 isoform 2 (UniProt Q01081) | -0.01 |
| XPNPEP1 isoform 3 (UniProt Q9NQW7) | 0.023 |
| UBA1 (UniProt P22314) | 0.048 |
